{"source": "PubChem BioAssay (NCI)", "note": "Several values for one entry are separate records, joined by “and”; a condition that tells them apart may be missing. Equal values may be shown once. About 83,000 compounds went through this panel and 20% of them were active in at least one assay; those are over-represented in the sample as a whole.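 Treatment: one concentration, 48 hours, 96-well format. Scoring: percent growth, with anything below 10 considered active.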 Activity calls are given as the source filed them."}
{"test_system": "786-0 renal", "assay": "NCI-60 one-dose screen, 48 h (100 = growth as untreated, 0 = no growth, -100 = all killed)", "conditions": "10 µM unless noted"}
{"smiles": "CN(Cc1ccccc1)c1nc(Cl)c(C2CC(c3ccc(F)cc3)=NN2C=O)s1", "note": "(stereo not drawn)", "growth": "93.9% (inactive)"}
{"smiles": "CCOC(=O)c1ccc(Nc2ncnc3c2cnn3-c2cccc(F)c2)cc1", "growth": "104% (inactive)"}
{"smiles": "Cc1ccc2nc3ccccc3c(NCc3ccc(Cl)cc3)c2c1", "growth": "34.7% (inactive)"}
{"smiles": "O=S(=O)(Nc1cc(Sc2cccc3cccnc23)c(O)c2ccccc12)c1ccc(F)cc1", "growth": "2.18% (active)"}
{"smiles": "CCCCC1COc2cccc3c2N1C=C/C3=C\\C(=O)N(C)c1cccc(Cl)c1", "note": "(stereo not drawn)", "growth": "99.8% (inactive)"}
{"smiles": "Cc1ccc(-c2nc3nc(-c4ccc(Cl)cc4)nc(N4CCCNCC4)c3o2)cc1", "growth": "-82.9% (active)"}
{"smiles": "COc1cc(NS(=O)(=O)C(C)C)cc(-c2cc(-c3ccc(N4CCNCC4)cc3)cnc2N)c1", "growth": "45.1% (inactive)"}
{"smiles": "COCCn1cc(-c2csc(-c3cn(C)c4ccc(F)cc34)n2)c2cccnc21", "growth": "62% (inactive)"}
{"smiles": "COc1ccc(NC(=O)Nc2ccccc2CNc2nc(Nc3ccc(OCCN4CCCC4)cc3)ncc2Cl)cc1", "growth": "-84% (active)"}
{"smiles": "COc1cc(CNC(=O)CCCC/C=C/C(C)C)ccc1O", "growth": "107% (inactive) and 101% (inactive)"}
{"smiles": "CC(Sc1ccccc1)C(=O)O", "note": "(stereo not drawn)", "growth": "118% (inactive)"}
{"smiles": "Cc1ccc(-c2nc3nc(-c4ccccc4)nc(N4CCCNCC4)c3o2)cc1", "growth": "-97.1% (active)"}
{"smiles": "CCCCn1c(C(=O)c2c[nH]c3ccccc23)n[nH]c1=S", "growth": "102% (inactive)"}
{"smiles": "O=C1C(=C(O)c2ccccc2)C(=O)c2ccccc21", "growth": "95.6% (inactive)"}
{"smiles": "COc1ccc(-c2c[nH]c(C(=O)O)c2-c2cc(OC)c(OC)c(OC)c2)cc1", "growth": "31.3% (inactive)"}
{"smiles": "O=C(Nc1ccc2ccccc2c1)c1cc2ccccc2cc1O", "growth": "85.6% (inactive)"}
{"smiles": "N=C(N)SCc1c2ccccc2c(CSC(=N)N)c2ccccc12", "growth": "47.7% (inactive)"}
{"smiles": "NNCCc1ccccc1", "growth": "95.2% (inactive) and 106% (inactive)"}
{"smiles": "Brc1ccc(/C=C(/C2=NCCN2)n2ccc3ccccc32)cc1", "growth": "81.6% (inactive)"}
{"smiles": "C=C(c1ccc(C(=O)O)cc1)c1cc2c(cc1C)C(C)(C)CCC2(C)C", "growth": "79.1% (inactive) and 80.1% (inactive)"}
{"smiles": "N=C(N)c1ccc(-c2ccc(-c3ccc(Cl)c(Cl)c3)s2)cc1", "growth": "-3.47% (active)"}
{"smiles": "C=C(CN1CC=CCC1)[C@@H]1CC[C@]2(COC(C)=O)CC[C@]3(C)[C@H](CC[C@@H]4[C@@]5(C)CC[C@H](O)C(C)(C)[C@@H]5CC[C@]43C)[C@@H]12", "growth": "103% (inactive)"}
{"smiles": "O=[N+]([O-])c1cc(C(F)(F)F)ccc1Sc1ccc(C(F)(F)F)cc1[N+](=O)[O-]", "growth": "103% (inactive)"}
{"smiles": "CCn1cc(C(=O)NN=C2CCCC2)c(=O)c2ccc(C)nc21", "growth": "93.1% (inactive)"}
{"smiles": "O=C(Nc1ccc(Cl)c(Cl)c1)Nc1ccc(Cl)c(Cl)c1", "growth": "-63.1% (active) and 20.4% (inactive)"}
{"smiles": "Cn1c(=O)c2c(nc(Nc3cc(=O)[nH]c(=O)[nH]3)n2Cc2ccccc2)n(C)c1=O", "growth": "102% (inactive)"}
{"smiles": "CCOC(=O)c1c(-c2ccc(OC)cc2)c(C#N)c2c(C#N)c(N)nn2c1N", "growth": "45.3% (inactive)"}
{"smiles": "COc1cc(/C=N/NC(=O)CCN2c3ccccc3Sc3ccccc32)cc(OC)c1OC", "growth": "96.8% (inactive)"}
{"smiles": "O/N=C(/c1ccccc1)c1ccc2c3c(cccc13)CC2", "growth": "88.4% (inactive) and 92.1% (inactive)"}
{"smiles": "COc1cc(-c2nc3occn3c2-c2ccnc(NCCCNS(=O)(=O)c3ccc(O)cc3)n2)ccc1F", "growth": "122% (inactive)"}
{"smiles": "CN(C)c1ccc2nc3ccc(=O)cc-3sc2c1", "growth": "57.1% (inactive) and 43.7% (inactive)"}
{"smiles": "ON=C1CCCCCCCC1", "growth": "116% (inactive) and 95.6% (inactive)"}
{"smiles": "[Cu+].[NH-][C@H]1C[N-]C(=O)[C@H]([C@H]2CCN=C(N)N2)[N-]C(=O)/C(=C\\NC(N)=O)[N-]C(=O)[C@H](CNC(=O)C[C@@H](N)CCCN)[N-]C(=O)[C@H](CO)[N-]C1=O", "growth": "102% (inactive)"}
{"smiles": "CC(C)=CCc1cc(O)c(O)c2oc3cc(O)cc(O)c3c(=O)c12", "growth": "64.8% (inactive)"}
{"smiles": "Cc1ccc(S(=O)(=O)OC[C@@]2(C)CC[C@]3(C)CC[C@]4(C)C(=CC[C@@H]5[C@@]6(C)CCCNC(C)(C)[C@@H]6CC[C@]54C)[C@@H]3C2)cc1", "growth": "-79% (active)"}
{"smiles": "COc1cc(C=O)ccc1Oc1ccc([N+](=O)[O-])cc1[N+](=O)[O-]", "growth": "102% (inactive)"}
{"smiles": "COc1cc2ncnc(Nc3ccc(F)c(Cl)c3)c2cc1OCC(=O)N1CCCCC1", "growth": "78.2% (inactive)"}
{"smiles": "CCN1C(=S)N(CC)C2C1NC(=S)N2/N=C/C=C/c1ccccc1", "note": "(stereo not drawn)", "growth": "40.9% (inactive)"}
